Results reported in PubChem BioAssay (NCATS).
Records with an inconclusive call do not appear. Activity calls are given as the source filed them. Calls follow the shape of the dose curve; as a rule, active = well fitted curve in the direction sought with a large enough effect; inconclusive = small, poorly fitted or top-dose-only effect, or another doubt; inactive = no such curve, though single readings can be large; an effect the other way counts as inactive or inconclusive.

Key:
[1] = target: Glutathione peroxidase 1 (Homo sapiens) (UniProt P07203); assay: Primary qHTS Assay for Inhibitors of Recombinant Selenoprotein Glutathione Peroxidase 1 (GPX1) (AID 1845191); also: nearly all actives have a fitted effect of over 65% in size; as to activity, negative = inhibition: % is scaled to controls: 0 for no effect and ±100 for the full control effect
Summary of the method: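 NADPH consumption tracked by fluorescence at 340/450 nm between t=0 and t=15 min, room temperature. Final mix: 10 nM GPX1, 100 nM glutathione reductase, 1 mM GSH, 0.5 mM NADPH, 0.5 mM cumene hydroperoxide, 0.01% BSA; 30 min compound–enzyme preincubation.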

[2] = target: Phospholipid hydroperoxide glutathione peroxidase GPX4 (Homo sapiens) (UniProt P36969); assay: Primary qHTS Assay for Inhibitors of Recombinant Selenoprotein Glutathione Peroxidase 4 (GPX4) (AID 1845192); also: nearly all actives have a fitted effect of over 65% in size; as to activity change, negative = inhibition: series mostly up to about 50 µM; % is scaled to controls: 0 for no effect and ±100 for the full control effect
Summary of the method: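 NADPH consumption followed by fluorescence at 340/450 nm, t=0 and after 15 min at room temperature. Reaction started with cumene hydroperoxide (0.5 mM final) after 30 min compound–GPX4 preincubation; final 200 nM GPX4, 100 nM GR, 1 mM GSH, 0.5 mM NADPH.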

[3] = target: Luciferin 4-monooxygenase (Photinus pyralis) (UniProt P08659); assay: Primary firefly luciferase (FLuc) qHTS assay for identification of artifact compounds. (AID 1845220); also: nearly all actives have a fitted effect of over 60% in size;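 as to activity change, negative = inhibition: series mostly up to about 54 µM; plate controls were DMSO vehicle for no effect and no enzyme for full effect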
Summary of the method: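 FLuc 10 nM; luciferin 10 uM; ATP 10 uM; Tris-acetate pH 7.6, Mg-acetate 10 mM; 15 min RT preincubation; 5 min reaction; luminescence.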

[4] = Primary fluorescence-based thiol-reactive (MSTI) qHTS assay for identification of artifact compounds. (AID 1845221); also: nearly all actives have a fitted effect of over 65% in size; also: potency is read from the fitted curve at half-maximal effect;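 as to activity change, negative = thiol reactive: series mostly up to about 54 µM; thiol-reactive compounds lower the probe fluorescence signal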
Summary of the method: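 First, 4 uM MSTI in 2% DMSO/PBS pH 7.4 was dispensed; next, compounds were added; then plates sat 1 h at room temperature without light. Finally, emission at 598 nm was recorded.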

[5] = tested on: Nanoluciferase (engineered Oplophorus gracilirostris luciferase); assay: Primary Nanoluciferase (NLuc) qHTS assay for identification of artifact compounds. (AID 1845222);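 also: NLuc secreted into diluted conditioned medium of S16 cells; series mostly up to about 54 µM; 0% = DMSO and -100% = no enzyme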
Summary of the method: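 NLuc from S16 cell medium (1:55) plus test compounds, 15 min, room temperature. Luminescence after Nano-Glo (1:100) addition, 5 min.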

[6] = HepG2 viability counterscreen (readout 2: ATP content) against the NCATS DSHEA and TCM libraries (AID 1794840); also: 0% is about no effect
Summary of the method: (§1)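 HepG2 cells, 1,000/well, attached ~4 h, then exposed ~24 h at 37C to substances. Protease activity read by fluorescence of 25 uM GF-AFC (Ex/Em 380/510 nm) after 30 min; ATP then by CellTiter-Glo luminescence.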

[7] = HepG2 viability counterscreen (readout 1: protease activity) against the NCATS DSHEA and TCM libraries (AID 1794841);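 also: cells exposed to compounds for about 24 h before the protease read; 0% is about no effect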
Summary of the method: as §1

[8] = Primary redox qHTS assay for identification of artifact compounds. (AID 1845223);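 also: 0% = DMSO and 100% = reference compound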
Summary of the method: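 Redox-cycling detection via DTT (250 uM final) oxidation coupled to Amplex Red (25 uM)/HRP (250 mU/mL) in HBSS. 15 min preincubation plus 30 min after DTT, room temperature. Ex/Em 525/598 nm; 4-parameter Hill fit against DMSO and 10 uM DA3003.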

[9] = target: Cytochrome P450 3A4 (Homo sapiens) (UniProt P08684); assay: qHTS for inhibitors of CYP3A4 against the NCATS DSHEA and TCM libraries (AID 1919971);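 also: % is scaled to controls: 0 for no effect and ±100 for the full control effect; inhibition lowers luminescence from luciferin made by CYP3A4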
Summary of the method: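 Isoform-specific enzyme and substrate levels; enzyme-free wells as background. Reaction: 1x NADPH regenerating system, 30-45 min, room temperature, shielded from light; luminescent detection reagent added, 30 min.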

Chain of Glutathione peroxidase 1 (Homo sapiens) (P07203 whole entry, looked up): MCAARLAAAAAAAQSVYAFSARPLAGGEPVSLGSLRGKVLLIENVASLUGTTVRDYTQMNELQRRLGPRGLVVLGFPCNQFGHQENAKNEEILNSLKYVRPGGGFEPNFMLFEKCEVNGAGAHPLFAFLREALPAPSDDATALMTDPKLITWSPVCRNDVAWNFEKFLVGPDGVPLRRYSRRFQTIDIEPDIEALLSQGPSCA
Chain of Phospholipid hydroperoxide glutathione peroxidase GPX4 (Homo sapiens) (P36969 whole entry, looked up): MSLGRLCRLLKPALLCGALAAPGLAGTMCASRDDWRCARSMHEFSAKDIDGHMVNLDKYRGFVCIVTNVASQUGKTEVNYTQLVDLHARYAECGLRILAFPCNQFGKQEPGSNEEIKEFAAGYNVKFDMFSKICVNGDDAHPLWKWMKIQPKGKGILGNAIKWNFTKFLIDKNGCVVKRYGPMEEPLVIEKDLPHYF
Chain of Cytochrome P450 3A4 (Homo sapiens) (P08684 whole entry, looked up, canonical isoform): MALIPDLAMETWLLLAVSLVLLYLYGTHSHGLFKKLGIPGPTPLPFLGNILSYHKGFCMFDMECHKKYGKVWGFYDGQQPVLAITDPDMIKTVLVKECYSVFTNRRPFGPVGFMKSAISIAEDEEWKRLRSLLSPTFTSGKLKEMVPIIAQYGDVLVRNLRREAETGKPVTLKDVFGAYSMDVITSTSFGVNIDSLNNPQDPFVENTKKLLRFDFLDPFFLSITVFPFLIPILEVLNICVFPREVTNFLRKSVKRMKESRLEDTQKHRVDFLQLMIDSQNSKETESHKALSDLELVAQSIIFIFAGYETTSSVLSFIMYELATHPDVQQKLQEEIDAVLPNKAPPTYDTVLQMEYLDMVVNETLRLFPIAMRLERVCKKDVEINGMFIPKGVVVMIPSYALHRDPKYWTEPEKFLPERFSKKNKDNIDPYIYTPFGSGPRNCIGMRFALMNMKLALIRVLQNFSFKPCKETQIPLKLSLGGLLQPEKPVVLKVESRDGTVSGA

C/C=C(\C)C(=O)O[C@@H]1CC2[C@@H](CC=C3C[C@@H](O[C@H]4C[C@H](OC)[C@H](O[C@H]5C[C@H](OC)[C@H](O[C@@H]6O[C@H](C)[C@@H](O[C@H]7C[C@H](OC)[C@H](O[C@@H]8O[C@H](CO)[C@@H](O)[C@H](O)[C@H]8O)[C@@H](C)O7)[C@H](OC)[C@H]6O)[C@@H](C)O5)[C@@H](C)O4)CC[C@@]32C)[C@@]2(O)CC[C@H](C(C)=O)[C@@]12C (some centres not stated)
inactive: outcome [1] inactive [at 9.52 µM] | activity change, negative = inhibition [2] -6.94% [at 9.73 µM] | outcome [3] inactive [at 11.6 µM] | activity change, negative = thiol reactive [4] 14.5% [at 11.5 µM] | activity, negative = inhibition [5] 2.98% [at 11.6 µM]

C[C@@]12CC[C@@H]3[C@@](CC[C@H]4[C@@]3(C)CCC[C@@]4(C)C(=O)O)(CC1=O)C2
inactive: outcome [6] | outcome [7] | Potency [1] | Potency [2] | Potency [3] | Potency [4] | Potency [5] | Potency [8]

COc1cc(N2CCC(N3CCN(C)CC3)CC2)ccc1Nc1ncc(Cl)c(-c2c[nH]c3ccccc23)n1
active: Potency [4] 1.68 µM
inactive: Potency [1] | Potency [2] | Potency [3] | Potency [5]

CCCC(=O)NCCc1csc(-c2ccc(Cl)cc2)n1
inactive: Potency [1] | Potency [2] | Potency [3] | Potency [4] | Potency [5]

CCC(C)C(=O)O[C@H]1CCC=C2C=C[C@H](C)[C@H](CC[C@@H](O)C[C@@H](O)CC(=O)O)[C@H]21 (some centres not stated)
inactive: Potency [1] | Potency [2] | Potency [3] | Potency [4] | Potency [5]

CCOCCOC(=O)/C=C/c1ccc(OC)cc1
inactive: Potency [1] | Potency [2]

CC(C)=CCC[C@](C)(O)[C@H]1CC[C@]2(C)[C@@H]1[C@H](O)CC1[C@@]3(C)CC[C@H](O)C(C)(C)[C@@H]3[C@@H](O[C@@H]3O[C@H](CO)[C@@H](O)[C@H](O)[C@H]3O[C@@H]3O[C@H](CO)[C@@H](O)[C@H](O)[C@H]3O)C[C@]12C (some centres not stated)
inactive: outcome [6] | outcome [7] | Potency [1] | Potency [2] | Potency [3] | Potency [4] | Potency [5] | Potency [8] | outcome [9]

O=C(O)c1cc(I)ccc1NC(=O)[C@H](Cc1ccccc1)NCc1ccccc1
inactive: Potency [1] | Potency [2] | Potency [3] | Potency [4]

CC(C)=CCC(O)/C(C)=C/CO[C@@H]1O[C@H](CO)[C@@H](O)[C@H](O)[C@H]1O (some centres not stated)
inactive: outcome [6] | outcome [7] | Potency [1] | Potency [2] | Potency [3] | Potency [4] | Potency [5] | Potency [8] | outcome [9]

Oc1ccc(CNc2ccccc2F)c2cccnc12
active: Potency [4] 3.77 µM
inactive: Potency [1] | Potency [2] | Potency [3] | Potency [5]

C[C@@H]1O[C@@H](O[C@H]2[C@H](OC(=O)[C@]34CCC(C)(C)C[C@H]3C3=CCC5[C@@]6(C)CC[C@H](O[C@@H]7O[C@H](C(=O)O)[C@@H](O)[C@H](O)[C@H]7O[C@@H]7O[C@H](CO)[C@H](O)[C@H](O)[C@H]7O)[C@@](C)(C=O)C6CC[C@@]5(C)[C@]3(C)C[C@H]4O)O[C@H](C)[C@H](O[C@@H]3O[C@H](C)[C@H](O)[C@H](O)[C@H]3O)[C@@H]2O)[C@H](O)[C@H](O)[C@H]1O[C@@H]1OC[C@@H](O)[C@H](O[C@@H]2O[C@H](CO)[C@@H](O)[C@H](O)[C@H]2O)[C@H]1O (some centres not stated)
inactive: activity, negative = inhibition [1] 1.71% [at 9.52 µM] | outcome [2] inactive [at 9.73 µM] | outcome [3] inactive [at 6.45 µM] | activity change, negative = thiol reactive [4] 292% [at 6.41 µM] | activity, negative = inhibition [5] 4.73% [at 6.45 µM]

COC(=O)N1CCC(n2ncc3c(N4CCOCC4)nc(-c4ccc(NC(=O)Nc5ccc(CO)cc5)cc4)nc32)CC1
inactive: Potency [1] | Potency [2] | Potency [3] | Potency [4] | Potency [5]

CC1OC(OCC2OC(OC3CCC4(C)C(CCC5(C)C4CC=C4C6CC(C)(C)CCC6(C(=O)OC6OC(CO)C(O)C(O)C6O)CCC45C)C3(C)CO)C(O)C(O)C2O)C(O)C(O)C1O (configuration not stated)
inactive: Potency [1] | Potency [2] | activity change, negative = inhibition [3] -1.2% [at 11.6 µM] | activity change, negative = thiol reactive [4] 188% [at 11.5 µM]

CC(C)C(NC(=O)c1ccc2ccccc2n1)C(=O)NC(CC(=O)O)C(=O)COc1c(F)cccc1F (configuration not stated)
inactive: Potency [1] | Potency [2] | Potency [3] | Potency [4]

C=C(C(=O)O)C1CCC2(C)CCC(O)C(=C)C2C1 (configuration not stated)
active: Potency [4] 13.4 µM
inactive: Potency [1] | Potency [2] | Potency [3]

C[C@@H](Oc1cc(-n2cnc3ccc(OC4CCN(C)CC4)cc32)sc1C(N)=O)c1ccccc1C(F)(F)F
inactive: Potency [1] | Potency [2] | Potency [3] | Potency [4] | Potency [5]

C/C=C/C=C/C=C/C(=O)OC1C=C(C=O)C(O)(C(=O)O)C2(C)CCCC(C)(C)C12 (configuration not stated)
active: Potency [4] 5.82 µM
inactive: Potency [1] | Potency [2] | Potency [3]

CN(C)C/C=C/C(=O)Nc1cccc(C(=O)Nc2ccc(Nc3nccc(-c4cccnc4)n3)cc2)c1
inactive: Potency [1] | Potency [2] | Potency [3] | Potency [4] | Potency [5]

CC1OC(OC2C(C)OC(OC3C(OC(=O)C45CCC(C)(C)CC4C4=CCC6C7(C)CCC(OC8OC(C(=O)O)C(O)C(O)C8OC8OC(CO)C(O)C(OC9OC(C)C(O)C(O)C9O)C8O)C(C)(CO)C7CCC6(C)C4(C)CC5)OC(CO)C(O)C3O)C(O)C2O)C(O)C(O)C1O (configuration not stated)
inactive: activity, negative = inhibition [1] -14% [at 9.52 µM] | activity change, negative = inhibition [2] -14.3% [at 9.73 µM] | activity change, negative = inhibition [3] -4.3% [at 11.6 µM] | activity change, negative = thiol reactive [4] 122% [at 11.5 µM]
